Laboratory results: PubChem BioAssay AID2289 (National Center for Advancing Translational Sciences (NCATS), 2010)
Among all 340,000 compounds or so, about 3,300 (0.97%) were called active. Another 9% or so got no clear call; they are omitted. The call rests on the fitted dose curve; in most records, active means well fitted inhibition curve with a large enough effect; inconclusive means small, poorly fitted or top-dose-only effect, or effect the other way; inactive means flat fitted curve, though single readings scatter. The list shows a part of the results.

Assay: qHTS Assay for Modulators of miRNAs and/or Inhibitors of miR-21; further: nearly all actives have a fitted effect of over 55% in size
Conditions: HeLa miR-21-FLuc reporter, luciferase luminescence, 48 h; actives lower the signal
In short: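 HeLa cells stably expressing CMV-driven firefly luciferase with a downstream miR-21 binding sequence, endogenously expressing miR-21, were treated with titrations (up to about 40uM final) for 48 hours at 37 degree Celsius. Luciferase luminescence was read after lysis.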
Potency means the concentration at half of the fitted maximal effect.

Potency, active:
Cn1c(SCc2ccccc2Cl)nc2ccccc21 3.29 µM
Cc1nc2ccc(NC(=O)N(C)c3ccccc3)cc2s1 9.27 µM
O=[N+]([O-])c1ccc(Cc2nnc(-c3ccc(F)cc3)o2)cc1 0.826 µM
CCOC(=O)c1c(-c2ccccc2)cn2c(C)cc(C)nc12 5.85 µM
CCOC(=O)c1cc(C(=O)Nc2cccc(C)c2)nn1C 1.31 µM
COc1ccc(-c2noc(-c3ccco3)n2)cc1OC 1.65 µM
Cc1ccc(-c2nnc(CCC(=O)NCC3C4CC5CC(C4)CC3C5)o2)s1 (configuration not stated) 14.7 µM
O=C(c1cnn(-c2cccc(F)c2)c1)c1ccccc1O 3.69 µM
Cc1nc2ccc(NC(=O)c3cccs3)cc2s1 3.69 µM
C/C(=N/NC(=O)c1ccoc1C)c1ccc(NC(=O)C2CCCC2)cc1 1.31 µM
O=[N+]([O-])c1cccnc1NCCc1ccccc1 5.21 µM
Cc1ccc(/C=N/N=C/c2ccc(C)s2)s1 0.927 µM
COc1ccc(CNc2ncccc2[N+](=O)[O-])cc1 18.5 µM
O=C(COc1ccc2c(c1)OCO2)Nc1ccc(Cl)cn1 2.07 µM
Cc1ccccc1Nc1nc(N)nc(COC(=O)c2ccccc2)n1 13.1 µM
CCOC(=O)c1cc(C(=O)Nc2ccc(C)c(F)c2)nn1C 4.65 µM
Cc1ccccc1-n1c(C)cc(/C=N/Nc2ccc([N+](=O)[O-])cn2)c1C 3.69 µM
O=C(Nc1cccnc1Cl)c1cc(-c2ccccc2O)on1 2.61 µM
CC(=O)c1c(C)nc(-c2ccc(Cl)cc2)nc1N 1.65 µM
COC(=O)c1ccc(CSC2=NCCS2)cc1 4.65 µM
C/C(=N\N=C\c1ccc(N(C)C)cc1)c1cccc([N+](=O)[O-])c1 13.1 µM
COc1ccccc1NC(=O)COc1ccc2c(c1)OCO2 7.36 µM
N#C/C(=C/c1ccc(O)c(O)c1)c1nc2ccccc2[nH]1 3.29 µM
Cc1nc2ccc(NC(=O)c3cc(Cl)ccn3)cc2s1 0.369 µM
Cc1ccc(C2=NN(S(C)(=O)=O)C(c3ccc4c(c3)OCO4)C2)cc1 (configuration not stated) 0.521 µM
COc1cccc(-c2cc(C(=O)N3C(C)CCCC3C)no2)c1 (configuration not stated) 3.29 µM
COc1ccccc1NC(=O)COc1ccc(CO)cc1Cl 5.85 µM
O=C(NC1CCCC1)c1cc(-c2ccccc2)on1 2.93 µM
Clc1ccc(-c2nc3ccncc3[nH]2)cc1 7.36 µM
CN(C)c1ccc(/C=C(\C#N)c2nc3ccccc3c(=O)[nH]2)cc1 0.131 µM
COc1ccc2nc(-c3ccccc3)cc(OC)c2c1 14.7 µM
COc1ccc(-c2nc(-c3ccncc3)no2)cc1OC 4.65 µM
CC1Cc2ccccc2N1C(=O)COc1ccc2c(c1)OCO2 (configuration not stated) 11.7 µM
C/C(=N/NC(=O)c1ccoc1C)c1cccc(NC(=O)C2CC2)c1 1.65 µM
O=C(Nc1cccnc1Cl)c1cc(-c2cccc(O)c2)on1 18.5 µM
Nc1cc([N+](=O)[O-])cc2oc(-c3ccccc3)cc12 14.7 µM
CS(=O)(=O)Nc1ccc(C2=NN(S(C)(=O)=O)C(c3ccc4c(c3)OCO4)C2)cc1 (configuration not stated) 4.65 µM
Nc1ccc2nc(-c3ccc(Cl)cc3)[nH]c2c1 6.56 µM
COc1ccc(-c2cc3cc(OC)c(OC)cc3c(C)n2)cc1 7.36 µM
Cc1ccc(COc2ccc(C)nc2[N+](=O)[O-])cc1 0.927 µM
CCOC(=O)c1cc(C(=O)Nc2ccccc2F)nn1C 1.85 µM
Cc1nc2ccc(NC(=O)c3ccc4ccccc4n3)cc2s1 3.69 µM
CC(C)(C)c1ccc(C(=O)Nc2ccccc2Cl)cc1 0.826 µM
c1ccn(-c2ccc(-c3ccn[nH]3)cc2)c1 6.56 µM
CC(=O)Nc1nc(-c2ccc(Cl)cc2)ns1 1.85 µM
O=C(Nc1ccc(SC(F)(F)F)cc1)c1ccccn1 0.369 µM
O=C(N/N=C/c1ccncc1)c1cccs1 5.21 µM
O=C(N/N=C/c1ccc2c(c1)OCO2)c1cccs1 1.65 µM
Cc1ccc(/C=N/NC(=O)c2cccs2)s1 7.36 µM
COc1ccc(-c2nc(-c3cccc(C)c3)no2)cc1OC 2.93 µM
CCC(C(=O)N1CCN(c2cccc(C)c2C)CC1)n1nc(C)c2sc3ccccc3c2c1=O (configuration not stated) 8.26 µM
COc1ccc(NC(=O)c2coc3ccccc23)cc1OC 9.27 µM
Cc1nc2ccc(C(=O)Nc3ccccc3Cl)cc2s1 3.69 µM
O=[N+]([O-])c1cccnc1NCCc1c[nH]c2ccccc12 4.14 µM
COC1=C/C(=C/c2c(O)c(C#N)c3ccccn23)C=CC1=O 11.7 µM
Cc1occc1C(=O)N/N=C/c1ccc(-c2ccccc2)cc1 0.147 µM
COc1ccccc1C(=O)OCc1nc(N)nc(Nc2ccccc2C)n1 18.5 µM
Cc1cccc(-c2noc(-c3ccc(Cl)cc3[N+](=O)[O-])n2)c1 1.17 µM
OC1CCCN(c2c3c(nc4cc(-c5cccc(F)c5)nn24)CCCC3)C1 (configuration not stated) 2.07 µM
COc1cc(/C=N/NC(=O)c2cccs2)ccc1O 10.4 µM
CCOC(=O)CCSc1nc(C)c2cc(C)ccc2n1 10.4 µM
C/C(=N/NC(=O)c1ccccc1)c1ccc(NC(=O)C(F)(F)F)cc1 4.65 µM
CC(=O)C(C)Oc1ccc2c3c(c(=O)oc2c1C)CCCC3 (configuration not stated) 16.5 µM
O=C(CCN1C(=O)S/C(=C\C=C\c2ccccc2)C1=O)Nc1ccc(O)cc1 9.27 µM
O=[N+]([O-])c1ccc2nc(SCc3cn4ccccc4n3)[nH]c2c1 18.5 µM
C=CCC(CC(O)COCCC)C(=O)NNC(=S)Nc1ccccc1 (configuration not stated) 13.1 µM
Cn1c(SCc2ccc(C#N)cc2Cl)nc2ccccc21 4.65 µM
